This is an account of results in PubChem BioAssay AID1851 (National Center for Advancing Translational Sciences (NCATS), 2009).

Out of some 16,000 compounds screened, about 5,800 (36%) were called active. Another 23% or so got no clear call; they are omitted. The call rests on the fitted dose curve; in most records, active means well fitted curve in the direction sought with a large enough effect; inconclusive means small, poorly fitted or top-dose-only effect, or effect the other way; inactive means no such curve, though single readings can be large or run the other way. Some of the results follow.
On the % scale 0 is the no-effect control and ±100 the full control effect.

In this test the target is Cytochrome P450 2C19 (Homo sapiens) (UniProt P33261). Description: Cytochrome panel assay with activity outcomes. To be noted: recombinant CYP, pro-luciferin dealkylation, luminescence, p450-cyp2c19; series mostly up to 57.1 µM; activity, negative = inhibition: at the top concentration.
Cytochrome P450 2C19 (Homo sapiens), sequence (P33261 whole entry, looked up): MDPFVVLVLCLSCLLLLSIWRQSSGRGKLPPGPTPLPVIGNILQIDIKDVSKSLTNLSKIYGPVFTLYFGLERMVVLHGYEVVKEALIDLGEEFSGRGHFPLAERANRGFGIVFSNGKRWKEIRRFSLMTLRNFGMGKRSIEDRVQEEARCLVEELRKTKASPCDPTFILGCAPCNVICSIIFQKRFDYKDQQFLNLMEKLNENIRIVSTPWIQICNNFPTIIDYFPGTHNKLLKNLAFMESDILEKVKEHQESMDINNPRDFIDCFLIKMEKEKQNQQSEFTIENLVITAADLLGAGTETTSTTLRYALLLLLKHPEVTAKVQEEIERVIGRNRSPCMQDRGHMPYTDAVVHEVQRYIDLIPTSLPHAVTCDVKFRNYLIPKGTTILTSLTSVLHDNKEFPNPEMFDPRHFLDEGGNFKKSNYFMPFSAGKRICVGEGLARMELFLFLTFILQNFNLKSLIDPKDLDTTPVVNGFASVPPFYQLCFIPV
In the case of `NC1=N[C@H](c2ccc(Cl)cc2)N(c2ccc(S(=O)(=O)Nc3ncccn3)cc2)C(N)=N1`, the activity, negative = inhibition was 8.72% [at 11.4 µM] (inactive).

Consider `Cc1ccc(CSc2nc3c(c(SCC(=O)O)n2)CCCC3)cc1`, for which the “activity, negative = inhibition” value is -21.9% (inactive).

In general, AC50 refers to the concentration giving half of the maximal activity seen. On to `C[C@H](CO)NC(=O)[C@H](C)[C@H]1C[C@]1(C)[C@H](NC(=O)OCc1ccccc1)c1ccccc1`, for which the AC50 was 0.631 µM (active).

For `COc1ccc(NC(=O)N2CCCC3(CCN(S(=O)(=O)c4ccccc4)CC3)C2)cc1`, the “activity, negative = inhibition” value was -9.43% (inactive).

For `COc1cccc(-c2ccc3ncnc(N4CCNCC4)c3c2)c1`, the AC50 is 3.16 µM (active).

`CC(=O)C1C(c2ccccc2OC(F)F)NC(=O)NC1(O)C(F)(F)F` (stereo not drawn): the “activity, negative = inhibition” value is -20.9% (inactive).

As for `N[C@@H](CSCc1ccc(I)cc1)C(=O)O`, the activity, negative = inhibition was 12.9% [at 11.4 µM] (inactive).

As for `C/C(=N\NC(=O)CC1N=C(Cc2ccccc2)NNC1=O)c1ccc(Cl)cc1Cl` (stereo not drawn), the AC50 is 28.2 µM (active).

For the molecule `CC(=O)[C@H]([C@@H](c1ccccc1)N1CCOCC1)N1CCOCC1`, the activity, negative = inhibition is 7.37% [at 11.4 µM] (inactive).

For the molecule `COc1ccc2nccc(C(=O)O)c2c1`, the activity, negative = inhibition is -26% [at 25.6 µM] (inactive).

With `O=C1CC(N2CCN(CCc3ccccn3)CC2)C(=O)N1c1ccc(Cl)cc1` (stereo not drawn), the half-maximal activity concentration (AC50) is 8.91 µM (active).

Regarding `CCSc1nnc2n(N)c(=O)c3ccccc3n12`, the “activity, negative = inhibition” value is -68.5% (inactive).

For `Oc1ccc([C@@H]2CNCc3sccc32)cc1O`, the “activity, negative = inhibition” value is 10.2% (inactive).

In the case of `CCN(CC)CCOC(=O)c1cc(Cl)c(N)cc1OC`, the “activity, negative = inhibition” value was 13.8% (inactive).

With `Cc1cc(Cl)ccc1OCC(=O)Nc1nc(N)nc(N)n1`, the activity, negative = inhibition is 8.03% [at 11.4 µM] (inactive).

For `CN(C)Cc1ccccc1-c1ccc2ncnc(NCc3ccccc3)c2c1`, the “activity, negative = inhibition” value was -37.6% (inactive).

For `CCOC(=O)N/N=C/c1ccc(C)o1`, the “activity, negative = inhibition” value is -11.5% (inactive).

`CN(C)c1nc(-c2cccnc2)nc2ccccc12`: the “activity, negative = inhibition” value is -40.7% (inactive).

`COc1ccc(N2CC(C(=O)Nc3cc(C)on3)CC2=O)cc1` (stereo not drawn): the “activity, negative = inhibition” value is 16.6% (inactive).

`CCOc1ccc(-c2nnc(-c3ccncc3)o2)cc1`: the AC50 is 0.112 µM (active).

Turning to `Clc1cccc(Cl)c1CSc1nnc(/C=C/c2ccccc2)o1`, the AC50 is 10 µM (active).

With `Cc1ccc(/C(C#N)=C/c2cccc([N+](=O)[O-])c2)cc1`, the activity, negative = inhibition was 8.97% [at 11.4 µM] (inactive).

On to `O=C(NCc1ccccc1)c1sc(=S)n2c1[nH]c(=O)c1ccccc12`, for which the AC50 is 11.2 µM (active).

For `CN1CCN(c2ncc3nc(-c4cc(F)cc(F)c4)c(=O)n(Cc4cccs4)c3n2)CC1`, the AC50 entry was “inactive”.

For `c1ccc2nc(-c3ccncc3)ccc2c1`, the AC50 was 3.55 µM (active).

Regarding `O=S(=O)(c1ccccc1)N1CCC2(CC1)CN(Cc1nccs1)C2`, the “activity, negative = inhibition” value is -10.2% (inactive).

As for `NCC[C@H]1CCC[C@H](CCN)N1`, the “activity, negative = inhibition” value is -4.62% (inactive).

For `O=C(COc1ccccc1Cl)Nc1cc(Cl)ccc1Oc1ccccc1`, the AC50 is 1 µM (active).

As to `Cc1ccc(C)n1CCN1CCN(CC(=O)Nc2cc(C(F)(F)F)ccc2Cl)CC1`, the AC50 is 10 µM (active).

Turning to `Cc1noc(NC(=O)Nc2ccccc2F)c1C#N`, the activity, negative = inhibition is -17.8% [at 11.4 µM] (inactive).

In the case of `CO[C@@H]1/C=C\CC(=O)N[C@@H](C)C(=O)OC[C@@H](OC)[C@H](C)CCCC(=O)OC[C@H]1C`, the “activity, negative = inhibition” value is -3.19% [at 11.4 µM] (inactive).

For `Nc1nc(-c2ccccc2)c(-c2ccccc2)s1`, the AC50 is 8.91 µM (active).

On to `Cc1ccc(N(C(C)C(=O)Nc2cc(Cl)ccc2Oc2ccccc2)S(C)(=O)=O)cc1` (stereo not drawn), for which the AC50 was 1.41 µM (active).

For the molecule `c1ccc(-c2nc(CSc3n[nH]c(-c4cccs4)n3)cs2)cc1`, the AC50 is 1.12 µM (active).

For `O=C1C(Cc2ccccc2)NC(=S)N1c1ccccc1` (stereo not drawn), the AC50 was 3.16 µM (active).

As to `CC(C)COP(=O)(c1ccc(N(C)C)cc1)C(O)c1ccccc1F` (stereo not drawn), the AC50 was 5.62 µM (active).

For `CCn1cc(C(=O)O)c(=O)c2cnc(N3CCNCC3)nc21`, the activity, negative = inhibition was 32.6% [at 25.6 µM] (inactive).

Consider `COCCNc1ncnc2ccc(-c3ccc(C(=O)N(C)C)cc3)cc12`, for which the “activity, negative = inhibition” value was 6.62% (inactive).

Regarding `S=C(S)O[C@@H]1C[C@@H]2C[C@H]1[C@@H]1CCC[C@H]21`, the half-maximal activity concentration (AC50) was 15.8 µM (active).

With `CCOC(=O)CCCN`, the activity, negative = inhibition is 31.2% [at 11.4 µM] (inactive).

On to `CC1(C)CC(=O)c2c(Cc3ccccc3)n[nH]c2C1`, for which the concentration at half-maximal activity (AC50) is 15.8 µM (active).

For the molecule `O=C(Cc1ccc(Cl)cc1)Nc1cccc(-c2nnc(-c3ccco3)o2)c1`, the AC50 is 0.0158 µM (active).

On to `O=C(O)C1(Nc2ccc(Cl)cc2)CCCC1`, for which the activity, negative = inhibition was 25.8% [at 11.4 µM] (inactive).

Regarding `O=C(CSc1nnc(-c2ccncc2)n1Cc1ccccc1)Nc1nccs1`, the AC50 was 1.78 µM (active).

As to `COc1ccc(CCNC(=O)COc2ccc(S(=O)(=O)NC3CCCCC3)cc2Cl)cc1`, the AC50 is 7.94 µM (active).

`Cc1c(C(=O)O)nc(/C=C\C(=O)O)[nH]c1=O`: the “activity, negative = inhibition” value was 18.2% [at 11.4 µM] (inactive).

As for `COc1cccc(C(=O)/C=C/c2ccc(SC)cc2)c1`, the AC50 is 0.631 µM (active).

As to `C[N+]1(C)CCc2cc(O)c(O)cc2[C@H]1Cc1ccc(O)c(O)c1`, the activity, negative = inhibition is 26.9% [at 11.4 µM] (inactive).
